In the supplement of paper PMC10681739:

Target: T1, ETS1 (UniProt P14921)
T1 sequence: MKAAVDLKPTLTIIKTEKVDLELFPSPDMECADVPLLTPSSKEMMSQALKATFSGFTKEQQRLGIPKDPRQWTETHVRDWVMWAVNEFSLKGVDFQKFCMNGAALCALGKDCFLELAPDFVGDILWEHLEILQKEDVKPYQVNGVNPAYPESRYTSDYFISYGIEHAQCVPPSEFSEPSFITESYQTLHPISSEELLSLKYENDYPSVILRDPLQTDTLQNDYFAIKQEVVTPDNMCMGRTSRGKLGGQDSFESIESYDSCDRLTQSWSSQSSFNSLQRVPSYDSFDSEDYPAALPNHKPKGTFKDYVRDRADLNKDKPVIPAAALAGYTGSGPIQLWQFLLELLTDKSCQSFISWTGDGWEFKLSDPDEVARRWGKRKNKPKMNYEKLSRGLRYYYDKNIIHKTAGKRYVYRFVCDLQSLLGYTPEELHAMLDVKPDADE
Test: TF binding intensity (PBM fluorescence), negative control probe (arbitrary fluorescence units); higher = stronger binding
Protocol: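 gcPBM negative-control 36-bp genomic probes lacking TF binding sites. Each was incubated with recombinant human ETS1 or RUNX1 alone and detected by antibody fluorescence. Values are medians over replicate spots (4 spots for the ETS1-RUNX1 arrays, 3 for the ETS1-ETS1 array). The probes sit in constant array flanks that are not printed.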

Question: Which TF binding intensity does the source give for “GAACTAACGAGGTCACTGAGAAATTACAAAGTGTGA (protein concentration 10 nM)” here?
Answer: Its TF binding intensity is 107.

Question: For “CTACAAGTCGTGAAGGGGCGAGGCGCAAAAGCGTAG (protein concentration 10 nM)”, which TF binding intensity is on record?
Answer: The TF binding intensity was 125.

Question: With “CTATAGTATGTCAAAACCACAAAGACAATGTGCAGC (protein concentration 1 nM)” as the sequence, how does the TF binding intensity read?
Answer: Its TF binding intensity is 466.

Question: How did the TF binding intensity turn out when “CCCTAAGCGCCTGCGCACATTTGCGCATCGCTCTGC (protein concentration 10 nM)” was run?
Answer: The TF binding intensity was 109.

Question: “CAGTGCAGCTGTTTGCCATGTGGGCCCACACCACTG (protein concentration 10 nM)” was tested. Which TF binding intensity did it give?
Answer: The TF binding intensity was 126.

Question: How did the TF binding intensity turn out when “AACAGCCCCCTGAACTGCAGGGTGTGACTGTTAGCC (protein concentration 10 nM)” was run?
Answer: The TF binding intensity was 140.

Question: How did the TF binding intensity turn out when “TTATAGGTGAGAGCTACCATGCCTGGTCCTATTTAA (protein concentration 10 nM)” was run?
Answer: Its TF binding intensity is 97.6.

Question: With “GTTAGAATGCAACCTTTTGACTTATATCTTTTCCCC (protein concentration 10 nM)” as the sequence, how does the TF binding intensity read?
Answer: Its TF binding intensity is 140.
